From PubChem BioAssay
Calls of active or inactive are those of the source.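 The calls were made as follows, unless noted: active = potentiation averaged over duplicate wells exceeding buffer-only control mean by more than 3 SD; inactive = the rest.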

How the values were obtained:
[1] = thallium flux activation in parental CHO cells, counter-screen for KCNQ1 potentiator project (AID 493006;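 active = duplicate-averaged activation above buffer control mean plus 5 SD of those controls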;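 as to activation: fluorescence ratio of max minus min over baseline after K+ and Tl+ depolarization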); details: parental CHO-K1 cells, FluxOR thallium flux, at 10 µM; stronger effect = higher value
[2] = molecular target: Potassium voltage-gated channel subfamily KQT member 1 (Homo sapiens) (UniProt P51787); experiment: KCNQ1 potassium channel potentiators, confirmation, FluxOR thallium flux, CHO cells, duplicates (AID 493007); details: KCNQ1 cell line, FluxOR thallium flux fluorescence, at 10 µM; stronger effect = higher value, % of reference activator effect, buffer zero;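 as to outcome: cells depolarized by a potassium plus thallium sulfate stimulus after compound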;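 as to potentiation: 0% = buffer-only wells and 100% = R-L3 activator control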
Sequence of Potassium voltage-gated channel subfamily KQT member 1 (Homo sapiens) (P51787 whole entry, looked up): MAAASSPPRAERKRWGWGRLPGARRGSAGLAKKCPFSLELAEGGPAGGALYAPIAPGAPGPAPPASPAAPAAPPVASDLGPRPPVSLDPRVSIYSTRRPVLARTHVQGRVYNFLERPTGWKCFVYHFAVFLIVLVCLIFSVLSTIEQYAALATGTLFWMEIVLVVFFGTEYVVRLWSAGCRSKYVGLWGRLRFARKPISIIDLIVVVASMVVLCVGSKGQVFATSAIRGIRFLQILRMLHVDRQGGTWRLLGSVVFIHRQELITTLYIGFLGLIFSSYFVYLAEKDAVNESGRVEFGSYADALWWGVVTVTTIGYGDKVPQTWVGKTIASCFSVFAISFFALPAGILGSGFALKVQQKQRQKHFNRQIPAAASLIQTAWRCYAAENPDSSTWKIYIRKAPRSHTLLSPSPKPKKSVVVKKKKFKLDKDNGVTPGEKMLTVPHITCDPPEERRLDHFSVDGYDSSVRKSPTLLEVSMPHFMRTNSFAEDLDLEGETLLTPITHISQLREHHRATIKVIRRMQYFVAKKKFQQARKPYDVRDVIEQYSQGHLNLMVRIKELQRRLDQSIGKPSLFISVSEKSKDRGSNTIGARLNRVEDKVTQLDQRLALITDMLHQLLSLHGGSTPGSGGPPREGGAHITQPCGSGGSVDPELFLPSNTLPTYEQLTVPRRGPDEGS

[3] = molecular target: Potassium voltage-gated channel subfamily KQT member 2 (Rattus norvegicus) (UniProt O88943); experiment: rat KCNQ2 channel potentiation, selectivity assay for KCNQ1 potentiator project, KCNQ2-CHO-K1 cells (AID 493009;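 active = mean duplicate potentiation above the buffer control mean plus 5 SD of buffer wells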;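 also: assay conditions were tuned for KCNQ1 rather than KCNQ2 modulators; signal is max minus min fluorescence divided by baseline after thallium stimulus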); details: FluxOR thallium flux fluorescence, at 10 µM; stronger effect = higher value, scaled: buffer 0, activator control 100
Sequence of Potassium voltage-gated channel subfamily KQT member 2 (Rattus norvegicus) (O88943 whole entry, looked up): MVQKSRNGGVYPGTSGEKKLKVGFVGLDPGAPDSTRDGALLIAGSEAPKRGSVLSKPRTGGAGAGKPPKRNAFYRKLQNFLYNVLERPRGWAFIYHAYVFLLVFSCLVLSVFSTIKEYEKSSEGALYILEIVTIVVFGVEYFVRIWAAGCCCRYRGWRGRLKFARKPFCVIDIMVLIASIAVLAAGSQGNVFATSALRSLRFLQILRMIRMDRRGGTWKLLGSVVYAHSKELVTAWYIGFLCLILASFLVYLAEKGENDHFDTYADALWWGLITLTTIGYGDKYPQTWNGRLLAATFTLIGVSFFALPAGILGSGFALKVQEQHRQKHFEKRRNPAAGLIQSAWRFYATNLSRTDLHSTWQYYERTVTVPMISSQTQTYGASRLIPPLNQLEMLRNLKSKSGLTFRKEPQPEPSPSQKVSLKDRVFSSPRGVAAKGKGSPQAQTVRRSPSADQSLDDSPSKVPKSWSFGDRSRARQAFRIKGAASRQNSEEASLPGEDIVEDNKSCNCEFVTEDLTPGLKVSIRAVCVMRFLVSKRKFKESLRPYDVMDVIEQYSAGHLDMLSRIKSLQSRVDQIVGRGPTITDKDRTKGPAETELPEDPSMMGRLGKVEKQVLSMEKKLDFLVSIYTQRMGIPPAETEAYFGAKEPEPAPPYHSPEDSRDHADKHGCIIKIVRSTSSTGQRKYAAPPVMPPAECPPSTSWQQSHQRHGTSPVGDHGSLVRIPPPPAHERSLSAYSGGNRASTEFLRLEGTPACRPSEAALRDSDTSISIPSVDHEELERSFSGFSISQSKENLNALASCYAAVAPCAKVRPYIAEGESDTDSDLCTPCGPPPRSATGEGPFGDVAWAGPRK

[4] = molecular target: Potassium voltage-gated channel subfamily KQT member 1 (Homo sapiens) (UniProt P51787); experiment: KCNQ1 channel current potentiators, confirmation, orthogonal assay for KCNQ1 potentiator project, IonWorks patch clamp, KCNQ1-CHO cells (AID 493184;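 active = current rise at least 3 SD above the untreated control mean in each of two repeat wells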); details: automated patch clamp current, at 10 µM
[5] = molecular target: Potassium voltage-gated channel subfamily E member 1 (Homo sapiens) + Potassium voltage-gated channel subfamily KQT member 1 (Homo sapiens) (UniProt P15382+P51787); experiment: KCNQ1/KCNE1 complex potentiators, confirmation, selectivity assay for KCNQ1 potentiator project, thallium flux, CHO-K1 KCNQ1/E1 cells (AID 493186;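 active = mean duplicate activation above the buffer control mean plus 5 SD of those controls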); details: FluxOR thallium flux, at 10 µM
Sequence of Potassium voltage-gated channel subfamily E member 1 (Homo sapiens) + Potassium voltage-gated channel subfamily KQT member 1 (Homo sapiens) (P51787 whole entry, looked up): as the sequence (P51787 whole entry, looked up) above

SMILES	outcome [1]	outcome [2]	outcome [3]	outcome [4]	outcome [5]	potentiation [2]	activation [1]	potentiation [3]
CCOP1(=S)Oc2cc3c(cc2C(C(=O)OC)(C(F)(F)F)O1)OCO3 (configuration not stated)	inactive	inactive	inactive	inactive				
C/C=C(\C)C(=O)N[C@@H](c1ccccc1)[C@@H](O)C(=O)O[C@H]1C[C@@]2(O)[C@@H](OC(=O)c3ccccc3)C3[C@](C)(C(=O)[C@H](OC(C)=O)C(=C1C)C2(C)C)[C@@H](O)C[C@H]1OC[C@@]31OC(C)=O (some centres not stated)	inactive	inactive	inactive	inactive	inactive			
O=C(O)c1cccc2c1NC(c1cccc([N+](=O)[O-])c1)C1CC(Sc3ccccc3[N+](=O)[O-])C(Cl)C21 (configuration not stated)	inactive	inactive	inactive	inactive				
Cc1ccccc1-n1c(O)c(/C=N/N2CCOCC2)c(=O)[nH]c1=S	inactive	inactive	inactive	inactive				
COc1ccc2c(c1)/C(=C/c1cnc[nH]1)C(=O)N2	inactive	inactive	inactive	inactive	inactive			
Cc1nc2ccccc2c(=O)n1/N=C/c1cc(Br)cc(Br)c1O	inactive	inactive	inactive	inactive				
CC(=O)OC(C)(C)/C=C/C(=O)C(C)(O)C1[C@H](O)C[C@@]2(C)C3CC=C4C(CC[C@@H](O)C4(C)C)[C@]3(CO)C(=O)C[C@]12C (some centres not stated)	inactive	inactive	inactive	inactive	inactive			
O=[N+]([O-])c1ccc(N2CCOCC2)c2ccncc12	inactive	inactive	inactive	inactive	inactive			
O=c1c(C=NCCN2CCNCC2)c(O)n(C2CCCCC2)c(=O)n1C1CCCCC1	inactive	inactive	inactive	inactive	inactive			
Cn1cccc1/C=C1/C(=O)NC(=S)N(Cc2ccc(F)cc2)C1=O	inactive	inactive	inactive	inactive	inactive			
COc1ccccc1N(CC(=O)NC1CCCC1)C(=O)c1cnn(C(C)C)c1	inactive	inactive	inactive	inactive				
C=C(C)[C@@]12OC3(c4ccccc4)O[C@@H]1C1[C@@H]4O[C@]4(CO)[C@@H](O)[C@]4(O)C(=O)C(C)=C[C@H]4[C@@]1(O3)[C@H](C)[C@H]2OC(=O)/C=C/C=C/c1ccccc1 (some centres not stated)	inactive	inactive	inactive	inactive				
C/C1=C\[C@@H](C)C/C=C/[C@H]2[C@@H]3O[C@]3(C)[C@@H](C)[C@H]3[C@H](Cc4c[nH]c5ccccc45)NC(=O)[C@]32C(=O)/C=C/C(=O)[C@@H]1O	inactive		inactive	inactive	inactive	20.5% (active)		
Nc1ncnc2c1ccn2[C@@H]1O[C@H](CO)[C@@H](O)[C@H]1O	inactive	inactive	inactive	inactive				
CN1CCC(c2c[nH]c3ccccc23)C1 (configuration not stated)	inactive	inactive	inactive	inactive				
COc1cc(-n2c(=S)[nH]c3ccccc3c2=O)c(Cl)cc1Cl	inactive	inactive	inactive	inactive				
CN1CCN(c2cc(N3CCCC3)c([N+](=O)[O-])cc2F)CC1	inactive	inactive	inactive	inactive				

SMILES	outcome [1]	outcome [2]	outcome [3]	outcome [4]	outcome [5]	potentiation [2]	activation [1]	potentiation [3]
Brc1ccc2c(c1)C(OC1CN3CCC1CC3)c1ccccc1CS2 (configuration not stated)	inactive		inactive	inactive		40.5% (active)		
CC1(C)C[C@H]2C=C(C=O)[C@]3(C=O)C[C@]3(C)[C@H]2C1	inactive		inactive	inactive	inactive	24% (active)		
CCN(CC)C(=O)c1ccc(NC(=O)CSc2nnnn2-c2cc(OC)ccc2OC)cc1	inactive	inactive	inactive	inactive				
CN1CC(C(=O)c2ccccc2)C(c2ccccc2)C1 (configuration not stated)	inactive	inactive	inactive	inactive				
COc1ccc(C2NCc3ccc4c(c3-n3cccc32)OCO4)cc1O (configuration not stated)	inactive	inactive		inactive	inactive			
CNc1ccc2oc(C[C@H]3O[C@@]4(CC[C@H]3C)O[C@H]([C@H](C)C(=O)c3ccc[nH]3)[C@H](C)C[C@H]4C)nc2c1C(=O)O				inactive		89% (active)	144% (active)	210% (active)
N#CCCn1cc(C(=O)Nc2ccccc2Cl)c(-c2ccc(F)cc2)n1	inactive	inactive		inactive				144% (active)
CCOc1cc(C=C2C(=O)NC(=O)NC2=O)ccc1OS(=O)(=O)c1ccccc1	inactive	inactive	inactive	inactive				
c1ccc2c(c1)Sc1ccccc1N2CC1CN2CCC1CC2 (configuration not stated)	inactive	inactive	inactive	inactive				
Cc1c(Cl)cccc1NC(=S)N1CC2CC(C1)c1cccc(=O)n1C2 (configuration not stated)	inactive	inactive		inactive				
O=C1NC(=O)N(Cc2ccc(F)cc2)C(=O)/C1=C/c1cccs1	inactive	inactive	inactive	inactive				
Cc1ccc(/C=C2/C(=O)NC(=O)N(CCc3ccc(F)cc3)C2=O)o1	inactive	inactive	inactive	inactive	inactive			
Cc1ccccc1CC(=O)N(CCN(C)C)CC1CCCN(Cc2ccccc2F)C1 (configuration not stated)	inactive	inactive		inactive	inactive			
CC(=NCc1ccc(F)cc1)c1c(O)n(C)c(=O)n(C)c1=O			inactive	inactive		91.5% (active)	144% (active)	
CCOc1cc(CNCCc2c[nH]c3ccccc23)cc(Cl)c1OCC	inactive		inactive	inactive	inactive	19% (active)		
CC1(C)CSC(=NCc2ccccc2)N1	inactive		inactive	inactive	inactive	23% (active)		
